Reference: PubChem BioAssay
Unmarked numbers belong to inactive results. Calls of active or inactive are those of the source.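 Rule for the calls, unless noted: active = mean inhibition above 46.5%, the solvent-only control mean plus 3 SD; inactive = the rest.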

Columns and labels:
[1] = tested on: transactivating tegument protein VP16 (Human herpesvirus 1); assay: compounds suppressing VP16-driven luciferase signal – cell-based, luminescence, single concentration, counter-screen for SRC2 inhibitor project (AID 652007; in the data active = inhibition above about 36%); details: cell-based VP16 transactivation luciferase reporter, at 8.9 µM, hits give high values
[2] = target: Nuclear receptor coactivator 2 (Homo sapiens) (UniProt Q15596); assay: inhibition of GAL4-SRC2 driven luciferase expression – cell-based, luminescence, HEK293, triplicate, confirmation (AID 652008); details: HEK293 GAL4-SRC2 luciferase reporter, at 8.9 µM, hits give high values;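 note: 0% = DMSO-treated cells and 100% = Gossypol at 36 µM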
Chain of Nuclear receptor coactivator 2 (Homo sapiens) (Q15596 whole entry, looked up, the tested form may be a part): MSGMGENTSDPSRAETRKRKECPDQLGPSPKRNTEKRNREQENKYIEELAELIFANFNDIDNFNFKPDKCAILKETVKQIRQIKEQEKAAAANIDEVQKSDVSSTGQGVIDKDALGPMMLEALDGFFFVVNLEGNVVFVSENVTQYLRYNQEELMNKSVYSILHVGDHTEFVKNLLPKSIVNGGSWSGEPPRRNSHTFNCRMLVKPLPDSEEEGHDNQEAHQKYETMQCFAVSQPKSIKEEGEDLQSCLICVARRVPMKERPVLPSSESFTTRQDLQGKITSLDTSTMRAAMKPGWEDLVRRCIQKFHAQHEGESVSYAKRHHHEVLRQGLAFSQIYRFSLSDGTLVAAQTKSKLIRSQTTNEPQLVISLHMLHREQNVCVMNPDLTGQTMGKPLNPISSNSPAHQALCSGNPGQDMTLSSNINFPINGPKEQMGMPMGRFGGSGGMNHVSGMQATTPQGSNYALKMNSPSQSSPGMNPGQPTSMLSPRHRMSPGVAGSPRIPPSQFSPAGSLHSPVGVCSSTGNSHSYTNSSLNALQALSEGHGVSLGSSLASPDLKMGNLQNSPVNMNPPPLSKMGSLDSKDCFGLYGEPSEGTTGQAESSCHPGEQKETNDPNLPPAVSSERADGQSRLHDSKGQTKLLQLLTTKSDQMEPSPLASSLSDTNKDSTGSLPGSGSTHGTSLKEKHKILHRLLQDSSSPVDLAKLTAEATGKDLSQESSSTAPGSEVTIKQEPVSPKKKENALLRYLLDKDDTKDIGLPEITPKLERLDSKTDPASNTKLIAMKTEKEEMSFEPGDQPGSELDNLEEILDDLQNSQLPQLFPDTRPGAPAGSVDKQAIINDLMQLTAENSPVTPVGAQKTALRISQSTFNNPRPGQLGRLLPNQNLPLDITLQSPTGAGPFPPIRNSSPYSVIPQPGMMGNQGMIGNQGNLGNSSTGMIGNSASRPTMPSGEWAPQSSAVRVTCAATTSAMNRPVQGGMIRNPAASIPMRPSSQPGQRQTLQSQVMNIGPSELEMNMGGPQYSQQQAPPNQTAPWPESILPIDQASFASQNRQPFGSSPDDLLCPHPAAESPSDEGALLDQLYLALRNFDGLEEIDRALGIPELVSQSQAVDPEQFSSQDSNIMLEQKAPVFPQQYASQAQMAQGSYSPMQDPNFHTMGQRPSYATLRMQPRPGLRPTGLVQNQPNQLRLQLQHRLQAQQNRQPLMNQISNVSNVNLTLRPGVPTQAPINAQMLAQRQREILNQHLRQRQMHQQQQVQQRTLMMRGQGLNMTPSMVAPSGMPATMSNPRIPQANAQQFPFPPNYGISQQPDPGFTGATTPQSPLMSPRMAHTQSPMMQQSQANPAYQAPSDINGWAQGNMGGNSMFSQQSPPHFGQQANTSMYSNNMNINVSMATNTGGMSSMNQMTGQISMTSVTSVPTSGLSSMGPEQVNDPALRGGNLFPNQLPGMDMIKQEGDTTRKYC

SMILES	inhibition [1]	inhibition [2]
COc1ccc(CN2CCC(C(=O)Nc3ccc(Oc4ccccc4)nc3)CC2)cc1F	16.9%	28.5%
COc1ccc(CNC(=O)COC(=O)/C=C/c2cccc(Br)c2)cc1OC	-0.64%	-19.4%
CN1/C(=C\C=C2/SC(=S)NC2=O)C(C)(C)c2ccccc21	8.01%	15.6%
COc1ccc(CN2C[C@H](COCc3ccccc3)Oc3cccc(N4CCCC4)c3S2(=O)=O)cc1	-11%	-6.23%
CCOc1ccc(C(=O)C(CN2CCOCC2)c2ccccc2)cc1 (stereo not given)	14.2%	42.6%
Cc1ccc(S(=O)(=O)N2CCN(C(=O)c3cc4c(C)nn(-c5ccccc5C)c4s3)CC2)cc1	4.9%	4.62%
C=C1C(=O)[C@]23C[C@H]1CCC2[C@]1(C)CCC[C@@](C)(C(=O)O)C1C[C@@H]3O (stereo not given in full)	4.96%	6.02%
Cc1nnc(SCC2=C(C(=O)O)N3C(=O)C(NC(=O)Cn4nc(C)c(Cl)c4C)C3SC2)s1 (stereo not given)	-2.47%	-7.12%
CCN1CCN(Cc2ccc(NC(=O)c3cccc(-c4ccc5nc(NC(=O)C6CC6)sc5n4)c3)cc2C(F)(F)F)CC1	24.5%	58.1% (active)
O=C(NCC1COc2ccccc2O1)c1cccc(S(=O)(=O)N2CCN(c3ccccc3)CC2)c1 (stereo not given)	-4.6%	5.11%
CCN(CC)S(=O)(=O)c1ccc(Cl)c(NC(=O)COc2ccc(OC)cc2[N+](=O)[O-])c1	-24.3%	-28.8%
CCOc1ccc(NC(=S)NC(=O)/C=C/c2ccc(OC)cc2)c([N+](=O)[O-])c1	-22.3%	-19.4%
NNC(=O)COc1ccc(-c2nccc(-c3ccc(F)cc3)n2)cc1	-14.6%	32.3%
CCS(=O)(=O)c1ncc(Cl)c(C(=O)Nc2ccc(S(=O)(=O)N(C)c3ccccc3)cc2)n1	65.2% (active)	98% (active)
CC(Sc1nnc(CN2CCCC2)n1Cc1ccccc1)C(=O)Nc1ccc(F)cc1 (stereo not given)	1.17%	-5.19%
CCOc1ccc(-c2cc(CCCC(=O)NCc3ccc(C)cc3)no2)cc1	31.4%	60.2% (active)
Cc1ccc2cccc(NS(=O)(=O)c3ccccc3)c2n1	75.5% (active)	-19.5%
Cc1ccc(CS(=O)(=O)c2ncc(Cl)c(C(=O)Nc3nnc(C(C)C)s3)n2)cc1	27.3%	51.9% (active)
COc1ccc(C(C(=O)NC2CCCC2)n2c(CSCCOc3ccccc3)nc3ccccc32)cc1 (stereo not given)	43.5% (active)	76.4% (active)
CC(=O)Nc1cccc(-c2cc(NC(C)=O)c3ncc(-c4ccc(F)cc4)n3c2)c1	12%	2.54%
O=C(c1cc2sccc2n1Cc1ccc(F)cc1)N1CCN(c2nc3ccccc3s2)CC1	6.21%	36.9%
CCNC(=O)C1(C)CCCN(Cc2csc(-c3ccccc3)n2)C1 (stereo not given)	-30.6%	-4.83%
CN(c1ccccc1)S(=O)(=O)c1ccc(C(=O)NCc2ccccc2CN2CCCC2)cc1	-19.8%	-25.8%
CCOc1ccc(-c2c(C(=O)N/N=C/c3cccc(Br)c3)nnn2-c2nonc2N)cc1	-5.94%	-23.4%
CN1c2ccccc2C(C)(C)C12C=Cc1cc(O)ccc1O2 (stereo not given)	-7.85%	23.8%
Cc1ccc(C)c(S(=O)(=O)N2CCN(C(=O)C3CCN(c4ncnc5sc(C)c(C)c45)CC3)CC2)c1	15.6%	38.6%
Cc1ccc(N(C)C(=O)c2cc(S(=O)(=O)N3CCCCC3)c[nH]2)cc1	1.11%	15.4%
CCC(NC(=O)CCc1c(C)c2cc3c4c(oc3cc2oc1=O)CCCC4)C(=O)O (stereo not given)	38.3% (active)	70.3% (active)
COc1ccc(/C=C2\SC(=S)N(CCCC(=O)NNC(=O)c3ccccc3O)C2=O)cc1	89.9% (active)	93.1% (active)
Cn1nnnc1Sc1ncnc2scc(-c3cccc(F)c3)c12	7.55%	38.1%
